The values that follow come from PubChem BioAssay (EPA / NIEHS).

Records with an inconclusive call do not appear. Where a structure was tested more than once in an assay, its records may differ in their call. Active and inactive are the calls of the source. Rule for the calls, unless noted: active = hit-call score of the fitted dose curve at least 0.9, where 1 is the maximum; inconclusive = response in the unintended direction; inactive = score below 0.9.

Assay [1] has as its target Estrogen receptor (Homo sapiens) (UniProt P03372). The assay is described as follows: OT_ERa_GFPERaERE_0480: Odyssey Thera (OT) 8-hour HeLa Transcription Induction Assay for Estrogen Receptor (AID 2283381; active = hit-call score of the fitted dose curve at least 0.9, where 1 is the maximum; inactive = score below 0.9). In outline: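 GFP-ERE reporter, HeLa, 8 h exposure. Readout: fluorescence microscopy, high-content image analysis. Fit direction positive vs DMSO negative control.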

For assay [2] the target is unchanged. The assay is described as follows: OT_ERa_GFPERaERE_0120: Odyssey Thera (OT) 2-hour HeLa Transcription Induction Assay for Estrogen Receptor (AID 2283382). Summed up: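 Fluorescence microscopy read-out: inducible fluorescent protein reporter in HeLa cells, imaged 2 h post-dose. Signal increase over DMSO negative control fitted as single primary endpoint via high content image analysis.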

Assay [3] addresses Bile acid receptor (Homo sapiens) (UniProt Q96RI1). The assay is described as follows: OT_FXR_FXRSRC1_1440: Odyssey Thera (OT) 24-hour HEK293T Protein-Complementation Assay for Farnesoid X receptor/SRC-1 Co-activator (AID 2283384). Summed up:
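Fluorescence readout, 24 h post-dose, HEK293T; FXR and SRC-1 fused to complementary reporter fragments, association reconstitutes signal. Positive-direction fit vs DMSO baseline.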

In assay [4] the target is Peroxisome proliferator-activated receptor gamma (Homo sapiens) (UniProt P37231). The assay is described as follows: OT_PPARg_PPARgSRC1_0480: Odyssey Thera (OT) 8-hour Protein-Complementation Assay for Peroxisome Proliferator-activated Receptor Gamma / SRC-1 Co-activator (AID 2283387).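 Note: nuclear to cytoplasmic split Venus YFP fluorescence ratio reporting PPARg SRC-1 interaction.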 In outline:
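Split-YFP (IFP1/IFP2) PPARg/SRC-1 reporter, HEK293T, 37 °C, 5% CO2; 8 h compound; formaldehyde fix + Draq5; high-content imaging, N/C ratio, ≥350 cells/image, positive direction vs DMSO.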

The target is the same in assay [5]. As to the kind of experiment: OT_PPARg_PPARgSRC1_1440: Odyssey Thera (OT) 24-hour Protein-Complementation Assay for Peroxisome Proliferator-activated Receptor Gamma/ SRC-1 Co-activator (AID 2283388).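 Note: nuclear to cytoplasmic ratio of reconstituted Venus YFP fluorescence in fixed imaged cells.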 Summed up:
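Protein-fragment complementation between PPARg and coactivator SRC-1 was measured by fluorescence imaging in transiently transfected HEK293T cells after 24 h treatment. Signal was quantified as N/C ratio in the 488 nm channel, with DMSO as negative control.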

Assay [6] concerns the target Retinoic acid receptor RXR-alpha (Homo sapiens) (UniProt P19793). The assay is described as follows: OT_NURR1_NURR1RXRa_0480: Odyssey Thera (OT) 8-hour HEK293T Protein Complementation Assay for Nurr1/retinoid X receptor (RXR) (AID 2283385). In outline:
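Read-out: fluorescence from protein-fragment complementation between Nurr1 and RXRα in human HEK293T cells, 8 h after dosing. DMSO served as negative control; increased signal counted as activity.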

The target is the same in assay [7]. As to the kind of experiment: OT_NURR1_NURR1RXRa_1440: Odyssey Thera (OT) 24-hour HEK293T Protein Complementation Assay for Nurr1/retinoid X receptor (RXR) (AID 2283386). In outline:
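Fluorescence PCA read-out; HEK293T; 24 h post-dose; bait/prey fused to reporter fragments; gain-of-signal fit vs DMSO negative control.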

For assay [8], the target named is Bile acid receptor (Homo sapiens) (UniProt Q96RI1). As to the kind of experiment: OT_FXR_FXRSRC1_0480: Odyssey Thera (OT) 8-hour HEK293T Protein-Complementation Assay for Farnesoid X receptor/SRC-1 Co-activator (AID 2283383). Summed up: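 Fluorescence intensity read-out, 8 h post-dose, HEK293T protein-fragment complementation; FXR bait and SRC-1 prey each linked to reporter fragments. Activity scored as signal increase over DMSO negative control.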
Chain of Bile acid receptor (Homo sapiens) (Q96RI1 whole entry, looked up, the tested form may be a part): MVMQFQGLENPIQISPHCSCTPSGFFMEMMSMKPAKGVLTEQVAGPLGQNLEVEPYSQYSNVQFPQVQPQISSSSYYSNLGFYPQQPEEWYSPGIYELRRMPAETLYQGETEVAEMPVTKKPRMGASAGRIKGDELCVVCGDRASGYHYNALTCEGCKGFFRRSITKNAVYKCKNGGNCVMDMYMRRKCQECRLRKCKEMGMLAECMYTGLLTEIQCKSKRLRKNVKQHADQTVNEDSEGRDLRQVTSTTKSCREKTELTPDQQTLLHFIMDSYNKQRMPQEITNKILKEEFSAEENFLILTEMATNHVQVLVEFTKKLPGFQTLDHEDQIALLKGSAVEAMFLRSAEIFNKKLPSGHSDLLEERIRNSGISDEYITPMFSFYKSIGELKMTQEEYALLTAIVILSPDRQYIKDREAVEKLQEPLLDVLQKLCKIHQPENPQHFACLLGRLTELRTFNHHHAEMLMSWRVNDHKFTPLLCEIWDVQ

The nature of assay [9]: CEETOX_H295R_11DCORT: CeeTox H295R High-throughput Steroidogenesis Assay for 11-Deoxycortisol (11DCORT) (AID 2283432; active = hit-call score of the fitted dose curve at least 0.9, where 1 is the maximum; inactive = score below 0.9;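 for AC50: human adrenal H295R cells prestimulated with 10 µM forskolin for 48 h; 11-deoxycortisol secreted into the medium measured by LC-MS/MS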). Particulars: actives raise or lower the signal. Summed up: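 Steroidogenesis in human H295R cells: 48 h chemical exposure after forskolin priming, 11-deoxycortisol measured by LC-MS/MS.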
Assay [10] is described as follows: CEETOX_H295R_OHPREG: CeeTox H295R High-throughput Steroidogenesis Assay for OH-Pregnenolone (OHPREG) (AID 2283434; active = hit-call score of the fitted dose curve at least 0.9, where 1 is the maximum; inactive = score below 0.9). Particulars: actives raise or lower the signal. Summed up:
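Readout: HPLC-MS/MS of 17alpha-hydroxypregnenolone in medium after 48 h chemical exposure of H295R cells pretreated with forskolin. Values fitted bidirectionally relative to DMSO; chemicals reducing viability to 20–70% were retested after 10-fold dilution.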

One may read the AC50 as the concentration at which the activity in the assay is half-maximal.

Chain of Estrogen receptor (Homo sapiens) (P03372 whole entry, looked up): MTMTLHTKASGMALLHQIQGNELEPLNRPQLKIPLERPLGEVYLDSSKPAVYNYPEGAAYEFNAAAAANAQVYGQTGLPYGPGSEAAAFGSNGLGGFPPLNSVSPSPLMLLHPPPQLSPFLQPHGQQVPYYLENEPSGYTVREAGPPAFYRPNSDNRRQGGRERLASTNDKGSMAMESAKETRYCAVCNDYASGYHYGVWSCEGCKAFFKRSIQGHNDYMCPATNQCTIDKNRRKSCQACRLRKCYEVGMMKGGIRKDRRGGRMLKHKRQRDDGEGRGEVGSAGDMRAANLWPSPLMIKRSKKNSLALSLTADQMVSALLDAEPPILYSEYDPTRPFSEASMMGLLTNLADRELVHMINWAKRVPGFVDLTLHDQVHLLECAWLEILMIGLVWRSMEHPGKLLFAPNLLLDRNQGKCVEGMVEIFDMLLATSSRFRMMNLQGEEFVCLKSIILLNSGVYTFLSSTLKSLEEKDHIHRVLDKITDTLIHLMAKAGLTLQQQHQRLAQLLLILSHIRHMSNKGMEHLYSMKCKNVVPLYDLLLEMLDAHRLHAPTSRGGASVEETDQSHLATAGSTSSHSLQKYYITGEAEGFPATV
Chain of Retinoic acid receptor RXR-alpha (Homo sapiens) (P19793 whole entry, looked up, the tested form may be a part): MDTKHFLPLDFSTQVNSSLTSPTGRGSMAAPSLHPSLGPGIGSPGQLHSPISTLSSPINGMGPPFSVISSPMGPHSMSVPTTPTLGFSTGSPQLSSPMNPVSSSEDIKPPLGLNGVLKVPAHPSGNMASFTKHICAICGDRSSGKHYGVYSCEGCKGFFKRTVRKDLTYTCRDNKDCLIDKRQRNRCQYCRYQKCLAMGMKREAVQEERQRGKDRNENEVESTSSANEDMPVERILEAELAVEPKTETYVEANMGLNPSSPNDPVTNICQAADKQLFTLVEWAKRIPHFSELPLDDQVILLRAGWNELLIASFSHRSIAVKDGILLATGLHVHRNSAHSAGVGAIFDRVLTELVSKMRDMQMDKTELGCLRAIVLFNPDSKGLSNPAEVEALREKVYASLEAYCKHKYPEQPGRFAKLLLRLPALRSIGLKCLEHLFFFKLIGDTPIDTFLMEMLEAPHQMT
Chain of Peroxisome proliferator-activated receptor gamma (Homo sapiens) (P37231 whole entry, looked up): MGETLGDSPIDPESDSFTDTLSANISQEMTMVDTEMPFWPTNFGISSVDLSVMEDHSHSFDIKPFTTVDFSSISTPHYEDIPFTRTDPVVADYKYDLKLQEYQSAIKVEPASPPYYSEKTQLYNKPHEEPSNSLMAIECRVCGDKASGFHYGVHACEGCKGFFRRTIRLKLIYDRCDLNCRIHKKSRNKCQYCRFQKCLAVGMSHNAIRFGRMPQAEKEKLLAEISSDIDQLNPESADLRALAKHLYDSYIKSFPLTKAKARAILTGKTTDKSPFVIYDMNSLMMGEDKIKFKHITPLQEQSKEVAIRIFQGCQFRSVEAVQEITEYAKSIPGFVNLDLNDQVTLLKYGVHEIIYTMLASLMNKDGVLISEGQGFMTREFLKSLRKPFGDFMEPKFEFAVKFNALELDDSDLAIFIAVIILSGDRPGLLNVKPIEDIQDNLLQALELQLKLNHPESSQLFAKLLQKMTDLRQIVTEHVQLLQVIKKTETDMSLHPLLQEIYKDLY

For the compound `CCOC(=O)c1ccccc1N`, the compound was classed as inactive in [1], in [2], in assay [3], in [4] and in assay [5].

As to `c1cc2c3c(cccc3c1)CC2`, the compound was classed as inactive in [1], in assay [2], in [6], in [7], in [4] and in [5].

Regarding `CCCCCCCc1ccc(O)cc1`, the compound was called inactive in [1], in assay [2], in assay [6], in assay [4] and in assay [5]. In addition, the AC50 in assay [6] was 50 µM (active).

In the case of `CC(C)(C)OOC(C)(C)C`, the call in assay [1], in assay [2], in assay [8], in assay [4] and in assay [5] was inactive.

`O=c1ssc(Cl)c1Cl`: the result in assay [1], in assay [2], in assay [4] and in assay [5] was inactive. Further, in assay [3], the AC50 is 11.4 µM (active).

For `O=[N+]([O-])c1ccc(Cl)c(Cl)c1`, the call in [1], in assay [2], in assay [8], in [3], in [6] and in [4] was inactive. The compound was called inactive in assay [5].

Regarding `CCCCN(CCCC)SN(C)C(=O)Oc1cccc2c1OC(C)(C)C2`, the compound was classed as inactive in assay [1], in assay [2], in [6], in [4] and in assay [5]. Besides, the AC50 in assay [6] is 86.2 µM (active).

With `CC(C)(C)N(NC(=O)c1ccc(Cl)cc1)C(=O)c1ccccc1`, the compound was classed as inactive in assay [1], in assay [2], in [3], in assay [4] and in [5]. For the same compound, the AC50 in assay [8] is 70.1 µM (active).

Consider `CO/N=C(/C(=O)OC)c1ccccc1COc1ccccc1C`, for which the AC50 is 15.7 µM (active) in assay [1]; 21.9 µM (active) in [2]; 13.4 µM (active) in assay [8]; 12.4 µM (active) in assay [3]; 3.98 µM (active) in assay [9]; 13.1 µM (active) in [10]. For the same compound, the compound was called inactive in [6].

On to `CCOc1ccc(C(C)(C)COCc2cccc(Oc3ccccc3)c2)cc1`, for which the compound was classed as inactive in [1], in assay [2], in assay [8], in assay [6], in [7] and in assay [4]. Besides, in [5], the compound was called inactive.

`O=P(OCC(Br)CBr)(OCC(Br)CBr)OCC(Br)CBr` (stereo not drawn): the compound was called inactive in assay [1], in assay [2], in assay [6], in [4] and in assay [5]. Besides, the AC50 in assay [8] was 11.4 µM (active); in assay [3] it was 29 µM (active).

In the case of `CCOC(=O)c1ccccc1C(=O)OCC`, the result in [1], in [2], in assay [6], in [7], in [4] and in assay [5] was inactive.

In the case of `CCCN(CCC)c1c([N+](=O)[O-])cc(C(C)C)cc1[N+](=O)[O-]`, the figures for the AC50 in assay [1] and in [6] were 12.2 µM (active) and 75.7 µM (active), respectively. Besides, the result in assay [2], in assay [6], in assay [4] and in assay [5] was inactive.

As to `CCOP(=S)(OCC)SCSCC`, the compound was called inactive in assay [1], in assay [2], in assay [3], in [6], in assay [4] and in [5]. In addition, the AC50 in [8] was 32.6 µM (active).

Take `CCCCC(CC)COC(=O)c1c(Br)c(Br)c(Br)c(Br)c1C(=O)OCC(CC)CCCC` (stereo not drawn): the compound was classed as inactive in [1], in assay [2], in [8], in assay [3], in assay [6] and in [4]. For the same compound, the compound was classed as inactive in assay [5].

For `O=C(O)C(Cl)Cl`, the outcome in assay [1], in assay [2], in assay [6], in [7], in [4] and in [5] was inactive.

Take `Cc1ccc([N+](=O)[O-])cc1C`: the call in [1], in assay [2], in [8], in assay [3], in [6] and in assay [4] was inactive. Moreover, in assay [5], the call was inactive.

For `O=C(CBr)OCc1ccccc1`, the result in [1], in assay [2], in assay [8], in [6], in [4] and in assay [5] was inactive.

In the case of `O=S1(=O)OCC2C(CO1)C1(Cl)C(Cl)=C(Cl)C2(Cl)C1(Cl)Cl` (stereo not drawn), the compound was classed as inactive in assay [1], in [2], in assay [6], in assay [4] and in [5]. The AC50 in [8] was 49.3 µM (active); in [3], 50 µM (active); in assay [9], 7.28 µM (active); in [10], 2.84 µM (active).

As for `CCN(CC)c1ccccc1`, the compound was called inactive in assay [1], in assay [2], in assay [3], in assay [6], in assay [4] and in assay [5].

As for `O=S(=O)(c1ccc(O)cc1)c1ccc(O)cc1`, the AC50 in assay [1] is 12.6 µM (active); in [2] it was 51.9 µM (active); in assay [9] it was 19.1 µM (active). Moreover, the call in [8], in [4], in assay [5] and in assay [10] was inactive.

On to `Cc1ccc(N)cc1N`, for which the compound was classed as inactive in assay [1], in [2], in assay [8], in assay [3], in [6] and in assay [4]. The call in assay [5], in assay [9] and in assay [10] was inactive.

As for `CCCCN(CC)C(=O)SCCC`, the result in assay [1], in assay [2], in assay [8], in assay [3], in assay [4] and in assay [5] was inactive.

On to `c1nc[nH]n1`, for which the call in assay [1], in assay [2], in assay [8], in [4] and in [5] was inactive.

As to `O=C(O)C1C(C(=O)O)C2(Cl)C(Cl)=C(Cl)C1(Cl)C2(Cl)Cl` (stereo not drawn), the outcome in [1], in [2], in assay [8] and in assay [3] was inactive.

As to `CCCCC(CC)COP(=O)(Oc1ccccc1)Oc1ccccc1` (stereo not drawn), the result in assay [1], in [2], in assay [3], in [6] and in assay [5] was inactive. In addition, the AC50 in [8] was 2.85 µM (active).

`CCCCN(CCCC)N=O`: the compound was called inactive in assay [1], in assay [2], in assay [8], in assay [6], in [4] and in assay [5].

As for `OCC1CO1` (stereo not drawn), the compound was called inactive in assay [1], in [2], in assay [3], in assay [6], in [7] and in [4]. For the same compound, the call in assay [5] was inactive.

For `CCC(C)(C)c1ccc(O)cc1`, the concentration at half-maximal activity (AC50) in assay [1] is 1.32 µM (active); in assay [2], 0.619 µM (active); in assay [8], 60.9 µM (active). For the same compound, the result in assay [3], in assay [6], in [4], in [5], in [9] and in assay [10] was inactive.

Consider `CCCCc1ccc(O)cc1`, for which the compound was classed as inactive in assay [1], in assay [2], in assay [8], in assay [6], in [4] and in [5]. Moreover, the compound was called inactive in assay [9] and in assay [10]. The AC50 in [3] is 67.9 µM (active).

With `CCCCc1ccccc1`, the result in assay [1], in assay [2], in [8], in [6], in [7] and in assay [4] was inactive. The compound was called inactive in assay [5].

For the compound `ClC1=C(Cl)C2(Cl)C3C(Cl)C(Cl)CC3C1(Cl)C2(Cl)Cl` (stereo not drawn), the call in assay [1], in assay [2], in [8], in assay [4] and in assay [5] was inactive.

For `ClC(Cl)(Cl)c1ccccc1`, the compound was called inactive in assay [1], in assay [2], in [8] and in assay [3].

For the compound `O=NN1CCCC1`, the result in assay [1], in assay [2], in assay [8], in [3], in assay [6] and in assay [4] was inactive. In [5], the compound was called inactive.

For `CCNc1nc(Cl)nc(NC(C)(C)C)n1`, the outcome in assay [1], in assay [2], in [8], in assay [3], in [6] and in assay [7] was inactive. Also, the result in [4], in [5] and in assay [9] was inactive. Besides, the AC50 in assay [10] was 9.93 µM (active).

For the compound `O=P(Oc1ccccc1)(Oc1ccccc1)Oc1ccccc1`, the AC50 in assay [1] was 12.4 µM (active); in assay [2], 7.54 µM (active); in assay [8], 11.9 µM (active); in assay [9], 2.92 µM (active); in [10] it was 3.68 µM (active). For the same compound, the compound was called inactive in assay [3], in assay [6], in assay [4] and in [5].

As to `c1ccc(OP(Oc2ccccc2)Oc2ccccc2)cc1`, in assay [7], the call was inactive.
